Consider ten compounds from PubChem BioAssay.

Active and inactive are the calls of the source. Unless noted, how the calls were made is not given here.

A short description of assay [1]: HepG2 liver cancer cell viability effects, profiling panel, resazurin fluorescence, 24 h, PK04 Diversity Set (AID 1172). To be noted: higher = more signal. In general terms: Resazurin is reduced to fluorescent resorufin, in cell work by metabolically active cells.
Assay [2] can be described thus: basal S. cerevisiae growth modulation, no modifier, primary screen, OD600, strain BY4716, 24 h, basal condition (AID 1173). To be noted: OD600, 24 h, higher = more signal, called active from +8 up or from −8 down.
The nature of assay [3]: MM1S myeloma cell viability, profiling panel, resazurin fluorescence, basal, 24 h, PK04 Diversity Set (AID 1174).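 Further: MM1S multiple myeloma cell line.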 To be noted: higher = more signal, called active from +8 up or from −8 down.
The target of assay [4] is Dihydroorotate dehydrogenase (quinone), mitochondrial (Plasmodium falciparum (isolate 3D7)) (UniProt Q08210). In words: PfDHODH enzyme inhibitors, primary screen, biochemical, C-terminal His tag, absorbance 600 nm (AID 1175).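 Further: recombinant parasite enzyme with a five histidine tag at its C terminus.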 To be noted: DCIP absorbance 600 nm, higher = more signal, called active from +8 up or from −8 down.
Assay [5] can be described thus: P. aeruginosa biofilm formation inhibitors, primary screen, strain PAO1, LB-PBS medium, absorbance 600 nm (AID 1176). The note with it: P. aeruginosa PAO1 growth/biofilm, A600, 12 h; higher = more signal.
Assay [6] in a line: S. cerevisiae RM11-1a growth modifiers, primary screen, strain RM11-1a, OD600, basal, 24 h (AID 1177).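 Further: cultures grown under basal conditions with no added stressor.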 The note with it: OD600, 24 h, higher = more signal, called active from +8 up or from −8 down.
Assay [7] can be described thus: E. coli acrAB mutant growth effects, primary screen, E. coli filamentation inducers, strain DRC39, OD650, 24 h (AID 1178).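 Further: growth measured as culture turbidity by optical density at 650 nm.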 To be noted: higher = more signal, called active from +8 up or from −8 down.
Assay [8] in a line: E. coli acrAB mutant growth effects, primary screen, E. coli filamentation inducers, strain DRC39, OD650, 48 h (AID 1179).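 Further: screen aims at cell division blockers that make cells filament.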 To be noted: E. coli DRC39 delta-acrAB growth, higher = more signal, called active from +8 up or from −8 down.
Assay [9] can be described thus: RPMI8226 myeloma cell viability, profiling panel, resazurin fluorescence, basal, 24 h, PK04 Diversity Set (AID 1180).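 Further: RPMI8826 multiple myeloma cell line at 5000 cells per well.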 To be noted: higher = more signal.
Assay [10] deals with E3 ubiquitin-protein ligase XIAP (Homo sapiens) (UniProt P98170). The assay can be described thus: XIAP binders, primary screen, biophysical, small-molecule microarray, fluorescence 635 nm (AID 1181).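 Further: score merges 667 nm emission and signal to noise over triplicate slides.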 The note with it: small-molecule microarray binding, higher = more signal.
For assay [11], the system named is XIP peptide (Xip251-270) binding. The assay can be described thus: small-molecule binders of XIP peptide, primary screen, biochemical, small-molecule microarray, fluorescence 635/667 nm, 0.1 µg/mL protein (AID 1182). The note with it: fluorescent protein binding, 635 nm, higher = more signal, called active from +8 up or from −8 down.
Assay [12] deals with XIP peptide (Xip251-270). In words: small-molecule binders of XIP peptide, primary screen, biochemical, small-molecule microarray, fluorescence 635/667 nm, 0.5 µg/mL protein (AID 1183). To be noted: small-molecule microarray binding, fluorescence 635 nm; higher = more signal.
Assay [13] in a line: Plasmodium falciparum growth inhibition, primary screen, strain 3D7, DAPI fluorescence, 100 nL (AID 1184).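 Further: parasites grown inside human red blood cells in medium with human serum.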 To be noted: P. falciparum 3D7 growth, 3 d, higher = more signal.
The target of assay [14] is Homeobox protein Hox-A13 (Mus musculus) (UniProt Q62424). The assay can be described thus: inhibitors of HoxA13-DNA binding, primary screen, biochemical, fluorescence polarization, labeled oligonucleotide (AID 1185). To be noted: 15 min, higher = more signal, called active from +8 up or from −8 down.
Assay [15] is described as follows: inhibitors of hydroxyurea-induced Chk1 phosphorylation, primary screen, imaging, HeLa, phospho-Chk1 antibody, percent positive cells (AID 1186). The note with it: hydroxyurea-induced phospho-Chk1 immunofluorescence imaging, higher = more signal.
Assay [16] can be described thus: inhibitors of hydroxyurea-induced Chk1 phosphorylation, primary screen, imaging, HeLa, phospho-Chk1 nuclear intensity (AID 1187). To be noted: hydroxyurea-induced phospho-Chk1 immunofluorescence imaging, higher = more signal.

Sequence of E3 ubiquitin-protein ligase XIAP (Homo sapiens) (P98170 whole entry, looked up): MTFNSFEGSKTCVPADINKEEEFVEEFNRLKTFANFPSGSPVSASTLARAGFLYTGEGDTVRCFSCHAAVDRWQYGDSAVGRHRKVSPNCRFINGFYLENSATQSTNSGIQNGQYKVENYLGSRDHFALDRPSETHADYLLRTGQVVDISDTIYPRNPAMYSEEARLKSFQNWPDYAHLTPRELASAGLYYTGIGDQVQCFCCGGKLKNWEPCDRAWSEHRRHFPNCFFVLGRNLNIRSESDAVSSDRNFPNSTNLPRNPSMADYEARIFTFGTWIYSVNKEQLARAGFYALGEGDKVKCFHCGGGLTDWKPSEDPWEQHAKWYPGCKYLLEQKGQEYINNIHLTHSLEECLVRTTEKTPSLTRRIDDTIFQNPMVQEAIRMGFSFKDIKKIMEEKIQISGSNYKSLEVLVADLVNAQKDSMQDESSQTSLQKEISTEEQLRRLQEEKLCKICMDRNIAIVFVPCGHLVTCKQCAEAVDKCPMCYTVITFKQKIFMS
Sequence of Dihydroorotate dehydrogenase (quinone), mitochondrial (Plasmodium falciparum (isolate 3D7)) (Q08210 whole entry, looked up): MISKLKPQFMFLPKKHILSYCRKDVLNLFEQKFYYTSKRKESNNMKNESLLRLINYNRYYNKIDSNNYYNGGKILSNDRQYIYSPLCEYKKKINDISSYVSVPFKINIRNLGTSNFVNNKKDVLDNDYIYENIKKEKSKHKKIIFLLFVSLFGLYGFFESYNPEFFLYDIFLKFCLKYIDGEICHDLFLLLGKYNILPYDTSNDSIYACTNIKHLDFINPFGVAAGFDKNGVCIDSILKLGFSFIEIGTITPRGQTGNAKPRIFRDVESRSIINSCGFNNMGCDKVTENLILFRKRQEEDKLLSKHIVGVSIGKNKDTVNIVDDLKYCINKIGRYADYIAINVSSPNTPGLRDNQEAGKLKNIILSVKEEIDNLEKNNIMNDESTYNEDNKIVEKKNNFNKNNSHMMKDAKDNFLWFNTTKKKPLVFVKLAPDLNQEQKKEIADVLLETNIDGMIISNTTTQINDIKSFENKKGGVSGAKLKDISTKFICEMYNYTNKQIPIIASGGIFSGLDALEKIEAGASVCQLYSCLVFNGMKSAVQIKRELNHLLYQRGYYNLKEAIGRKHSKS
Sequence of Homeobox protein Hox-A13 (Mus musculus) (Q62424 whole entry, looked up): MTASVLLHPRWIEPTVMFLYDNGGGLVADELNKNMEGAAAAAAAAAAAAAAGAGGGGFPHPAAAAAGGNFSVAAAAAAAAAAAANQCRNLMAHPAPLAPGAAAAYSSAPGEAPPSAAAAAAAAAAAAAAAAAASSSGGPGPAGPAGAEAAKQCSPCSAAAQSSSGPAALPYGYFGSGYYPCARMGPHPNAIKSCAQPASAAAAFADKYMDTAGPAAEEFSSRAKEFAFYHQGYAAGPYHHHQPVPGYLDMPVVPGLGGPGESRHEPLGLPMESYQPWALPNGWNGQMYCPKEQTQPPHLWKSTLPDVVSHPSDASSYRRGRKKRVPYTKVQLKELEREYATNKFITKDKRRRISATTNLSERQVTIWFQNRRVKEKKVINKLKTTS

Consider `[N-]=[N+]=NCc1ccccc1[C@@H]1OC(c2ccc(OCCCO)cc2)=N[C@]1(Cc1ccccc1N=[N+]=[N-])C(N)=O`, for which the z-score in assay [1] was -0.0426; in [2] it was -2.11 (inactive); in assay [3] it was -0.727 (inactive); in [5] it was 0.603 (inactive); in assay [6], 0.604 (inactive); in [7] it was 0.333 (inactive). The z-score in assay [8] was -0.37 (inactive); in assay [9] it was -1.2; in assay [13], -1.63; in assay [14], -3.75 (inactive); in assay [15], 0.135 (inactive); in assay [16] it was 0.278 (inactive). The composite z-score in assay [4] is 0.0263 (inactive); in [10] it was 0.0656; in assay [11], 0.411 (inactive); in assay [12], 0.785.
In the case of `O=C1C2C=CC(C(O)c3ccc(Br)cc3)N(n3cnnc3)C2C(=O)N1Cc1ccccc1` (stereo not given), the z-score in [1] was -0.009; in assay [2] it was -17.1 (active); in assay [3], -0.381 (inactive); in assay [5], -0.184 (inactive); in assay [6], -23 (active); in [7] it was -0.999 (inactive). Also, the z-score is -1.96 (inactive) in assay [8]; -0.396 in [9]; -0.084 in assay [13]; 0.314 (inactive) in assay [14]; -0.47 (inactive) in assay [15]; -0.618 (inactive) in assay [16]. Also, the composite z-score in assay [4] is -1.37 (inactive); in assay [10], 1.33; in assay [11], 0.568 (inactive); in assay [12] it was 0.76.
On to `C=C(C(=O)CC[C@@H](OC(C)=O)c1ccc(OCCO)cc1)C(C)C`, for which the z-score is 0.0804 in assay [1]; -0.99 (inactive) in assay [2]; -0.522 (inactive) in assay [3]; 1.48 (inactive) in [5]; 0.156 (inactive) in assay [6]; -0.248 (inactive) in [7]. Further, the z-score is -0.227 (inactive) in assay [8]; -0.271 in assay [9]; -1.42 in assay [13]; -3.67 (inactive) in [14]; 0.598 (inactive) in assay [15]; 0.147 (inactive) in assay [16]. Further, the composite z-score in [4] was -1.51 (inactive); in [10], 0.612; in assay [11] it was 0.564 (inactive); in [12], 0.101.
As for `O=C1O[C@@H](c2ccccc2)[C@@H](c2ccccc2)N2[C@@H](c3ccccc3OCCO)[C@]3(C(=O)Nc4ccc(C#CC5(O)CCCCCC5)cc43)[C@@H](C(=O)NC[C@H](O)c3ccccc3)[C@H]12`, the z-score is -2.02 in assay [1]; 0.934 (inactive) in assay [2]; -7.38 (inactive) in assay [3]; 1.66 (inactive) in assay [5]; 2.41 (inactive) in assay [6]; -0.0933 (inactive) in assay [7]. The z-score in assay [8] is -0.0241 (inactive); in assay [9], -7.19; in assay [13] it was -1.96; in assay [14], -2.71 (inactive); in [15], -0.213 (inactive); in assay [16], 0.0361 (inactive). Moreover, the composite z-score in assay [4] was -0.516 (inactive); in assay [10], 0.0264; in assay [11], 0.487 (inactive); in assay [12], 0.76.
Take `CC(C)NC(=O)[C@@H]1c2ccccc2C(=O)N(C2CCCCC2)[C@H]1c1ccc(CO)cc1`: the z-score in assay [1] is -0.208; in assay [2] it was -0.63 (inactive); in assay [3] it was -0.569 (inactive); in assay [5], 0.36 (inactive); in [6], 0.052 (inactive); in assay [7], 0.126 (inactive). The z-score in assay [8] was -0.0549 (inactive); in assay [9], -0.374; in assay [13] it was -0.361; in [14], -2.65 (inactive); in [15], -0.0625 (inactive); in assay [16], -0.237 (inactive). Further, the composite z-score in assay [4] is -0.131 (inactive); in assay [10], 0.0124; in assay [11] it was 0.457 (inactive); in assay [12], 0.254.
Regarding `O=C1c2ccccc2[C@](Cc2ccccc2I)(C(=O)O)[C@H](c2ccc(CO)cc2)N1Cc1ccccc1C(F)(F)F`, the z-score in [1] was 1.02; in assay [2] it was -0.874 (inactive); in [3], 0.283 (inactive); in [5], -0.0528 (inactive); in [6] it was 0.893 (inactive); in assay [7], -0.0217 (inactive). Also, the z-score is -0.0555 (inactive) in assay [8]; 0.0019 in [9]; 0.33 in [13]; -5.85 (inactive) in assay [14]; -0.344 (inactive) in assay [15]; -0.572 (inactive) in [16]. Further, the composite z-score was 0.833 (inactive) in [4], 0.12 in assay [10], 0.185 (inactive) in [11] and 0.506 in assay [12].
Turning to `CC(=O)N1Cc2ccccc2C[C@@]2(N=C(c3ccc(OCCCO)cc3)O[C@H]2c2ccccc2)C1=O`, the z-score is -1.33 in assay [1]; -2.24 (inactive) in assay [2]; -4.82 (inactive) in assay [3]; 1.76 (inactive) in [5]; 0.372 (inactive) in assay [6]; 1.62 (inactive) in [7]. For the same compound, the z-score in assay [8] was 1.4 (inactive); in assay [9], -4.8; in assay [13], -2.24; in assay [14], -3.3 (inactive); in assay [15] it was -0.662 (inactive); in assay [16] it was -0.681 (inactive). For the same compound, the composite z-score was -0.847 (inactive) in assay [4], 0.0651 in assay [10], 1.11 (inactive) in assay [11] and 0.887 in assay [12].
Take `NC(=O)[C@@]1(CCS(=O)(=O)c2ccccc2)N=C(c2ccc(OCCCO)cc2)O[C@H]1c1ccccc1`: the z-score is -0.0687 in [1]; -1.38 (inactive) in [2]; 0.837 (inactive) in assay [3]; -0.73 (inactive) in assay [5]; -0.832 (inactive) in [6]; 0.818 (inactive) in assay [7]. Further, the z-score is 0.565 (inactive) in assay [8]; 0.429 in [9]; -1.9 in [13]; -6.86 (inactive) in assay [14]; 0.0218 (inactive) in assay [15]; 0.56 (inactive) in [16]. Also, the composite z-score was -0.319 (inactive) in assay [4], 0.0097 in assay [10], 1.11 (inactive) in assay [11] and 0.863 in [12].
Turning to `O=C(NCC(O)CO)[C@@]1(Cc2ccccc2)N=C(c2ccc(OCCCO)cc2)O[C@H]1c1ccccc1` (stereo not given in full), the z-score in assay [1] is 0.531; in assay [2], -2.2 (inactive); in assay [3], 0.583 (inactive); in assay [5], 0.41 (inactive); in assay [6] it was -0.547 (inactive); in assay [7], 2.7 (inactive). The z-score is 0.249 (inactive) in assay [8]; 0.391 in [9]; -1.22 in [13]; -4 (inactive) in assay [14]; -0.607 (inactive) in assay [15]; -0.29 (inactive) in assay [16]. Further, the composite z-score was -0.507 (inactive) in assay [4], 0.221 in [10], 0.502 (inactive) in [11] and 0.801 in [12].
With `COCCCNC(=O)[C@]1(Cc2ccccc2N=[N+]=[N-])N=C(c2ccc(OCCCO)cc2)O[C@@H]1c1ccccc1CN=[N+]=[N-]`, the z-score was -0.412 in assay [1]; 0.0634 (inactive) in assay [2]; -2.16 (inactive) in assay [3]; 1.83 (inactive) in [5]; -0.22 (inactive) in assay [6]; 2.79 (inactive) in assay [7]. Besides, the z-score was 0.499 (inactive) in assay [8]; -2.01 in [9]; -2.21 in assay [13]; -0.242 (inactive) in [14]; -0.659 (inactive) in assay [15]; -0.443 (inactive) in [16]. The composite z-score was 0.0785 (inactive) in assay [4], 0.283 in [10], 0.0423 (inactive) in assay [11] and 0.758 in [12].
